The source of these data is PubChem BioAssay AID1499 (Sanford-Burnham Center for Chemical Genomics, 2009).

Molecules are shown by their SMILES. Screen size: about 93,000 compounds; about 65 (0.07%) were called active.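 How the source made its calls: active means 10 µM primary screen giving 50% or more activity, confirmed by 40% or more on retest at that dose; inactive means the rest.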 Many of the other results were omitted from the sample, so actives are more common in it than they were.

Sequence of Integrin beta-2 (Homo sapiens) + Integrin alpha-M (Homo sapiens) (P05107 whole entry, looked up, other chains not shown): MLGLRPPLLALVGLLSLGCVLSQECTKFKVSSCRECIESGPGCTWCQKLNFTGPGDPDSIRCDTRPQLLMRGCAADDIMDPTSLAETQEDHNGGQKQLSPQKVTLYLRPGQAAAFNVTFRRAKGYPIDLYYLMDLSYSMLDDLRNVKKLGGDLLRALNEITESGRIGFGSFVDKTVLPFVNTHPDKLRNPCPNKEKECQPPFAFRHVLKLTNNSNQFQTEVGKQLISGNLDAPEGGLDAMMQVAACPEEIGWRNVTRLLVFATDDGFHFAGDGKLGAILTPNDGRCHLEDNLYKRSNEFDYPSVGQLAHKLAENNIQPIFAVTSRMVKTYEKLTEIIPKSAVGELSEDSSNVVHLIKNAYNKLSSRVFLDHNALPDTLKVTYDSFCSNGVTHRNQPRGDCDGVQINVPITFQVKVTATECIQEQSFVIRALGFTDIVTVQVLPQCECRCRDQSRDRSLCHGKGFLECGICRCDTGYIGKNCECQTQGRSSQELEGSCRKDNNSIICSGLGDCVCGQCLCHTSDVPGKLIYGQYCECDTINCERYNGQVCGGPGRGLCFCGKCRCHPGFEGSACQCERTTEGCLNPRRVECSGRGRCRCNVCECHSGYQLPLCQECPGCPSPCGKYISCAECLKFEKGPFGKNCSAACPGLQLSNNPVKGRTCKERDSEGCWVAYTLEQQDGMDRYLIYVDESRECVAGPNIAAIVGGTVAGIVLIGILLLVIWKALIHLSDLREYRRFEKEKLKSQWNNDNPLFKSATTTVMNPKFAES

This experiment concerns the target Integrin beta-2 (Homo sapiens) + Integrin alpha-M (Homo sapiens) (UniProt P05107+P11215). Briefly: enhancers of CD11b/CD18 adhesion to fibrinogen, primary screen, K562 cells, luminescence (AID 1499). Conditions: ATPlite luminescence, at 10 µM, stronger effect = higher value. (In general: In ATP-based viability assays light output follows the ATP content of the culture.)
Regarding `CCN(CC)S(=O)(=O)c1ccc(C)c(NC(=O)COc2ccc(Br)cc2Cl)c1`, the activation was -2.8% (inactive).
The same measure for `CCN(CC)c1ccc([N+](=O)[O-])cc1C(=O)O`: -7% (inactive); for `COc1ccccc1CN(C)C(=O)C1(c2ccc(Cl)cc2)CC1`: 11.3% (inactive); for `OCC(CO)(CO)NCc1ccc(-c2ccccc2)cc1`: 4.4% (inactive).
In the case of `Cc1ccc2[nH]cc(CCNC(=O)c3ccc([N+](=O)[O-])cc3)c2c1`, the activation is -1.3% (inactive).
The same measure for `CC(=O)Nc1ccc(S(=O)(=O)N2CCN(c3ccc([N+](=O)[O-])c(NCCN4CCOCC4)c3)CC2)cc1`: 8.9% (inactive); for `CC(=O)Nc1ccc(NC(=S)NC(=O)c2ccc([N+](=O)[O-])c(C)c2)cc1`: 0.9% (inactive); for `O=C(COC(=O)c1ccc(Cl)nc1)NCc1ccc2c(c1)OCO2`: 4% (inactive).
The same measure for `CCOc1ccc(/C=N/OCC(=O)NCc2cccs2)cc1`: -0.5% (inactive).
Turning to `Cc1nn(C)c(Oc2ccccc2)c1CCNS(=O)(=O)c1ccc(F)cc1`, the activation is 4.8% (inactive).
In the case of `O=C(Nc1ccccc1Cl)c1ccccc1S(=O)(=O)c1ccccc1[N+](=O)[O-]`, the activation was 1% (inactive).
As for `CC(C)CNC(=O)COC(=O)c1ccccc1OCC(=O)Nc1ccc(Br)cc1`, the activation was 1% (inactive).
For `Cc1nc(-c2ccc(NC(=O)c3cccs3)cc2)cs1` the value was -4.6% (inactive); for `COc1cc(Cl)c(C)cc1NC(=O)[C@@H]1CCCN1C(=O)c1cccs1`, -2.3% (inactive); for `Cc1ccc(NC(=O)NC(=O)CSc2nnc(-c3ccc(OC(F)F)cc3)n2N)c(C)c1`, -3.1% (inactive).
Take `CCOc1ccc(CCNC(=O)CSc2cc(=O)n(C)c3ccc(Cl)cc23)cc1OCC`: the activation was 0.6% (inactive).
The same measure for `COc1ccc(NS(=O)(=O)c2ccc(NC(=S)NC(=O)/C=C/c3ccc(C)cc3)cc2)nn1`: 3.8% (inactive); for `O=C(Nc1ccccc1)/C(=C/c1ccc([N+](=O)[O-])cc1)NC(=O)c1ccccc1`: 29.4% (inactive).
Regarding `Cc1ccc(OCC(=O)Nc2ccccc2Sc2ccc(Cl)cc2)c([N+](=O)[O-])n1`, the activation is -1% (inactive).
The same measure for `CCOc1ncccc1C(=O)N(C)CC(=O)Nc1ccc(F)cc1`: -3.5% (inactive).
The same measure for `Cc1cccc(-n2c(C)cc(/C=N/NC(N)=S)c2C)c1`: -1.9% (inactive); for `O=C(Nc1cc(C(F)(F)F)ccc1Cl)C(=O)N1CCCCC1`: 10.3% (inactive).
For `C=CCSc1nc(Cc2ccc(Cl)cc2)nc2ccccc12` the value was 69.1% (active); for `CCCc1c(C)nc2c(Br)cccc2c1Cl`, 2.4% (inactive); for `COc1ccc([N+](=O)[O-])cc1NC(=O)c1ccc(N(Cc2ccccc2C)S(C)(=O)=O)cc1`, 0.6% (inactive).
`CCn1c2ccccc2c2cc(NC(=O)COC(=O)c3ccccc3Br)ccc21`: the activation is 0.6% (inactive).
The same measure for `CCOC(=O)c1cnc2ccc(F)cc2c1Nc1ccc2c(c1)OCCO2`: 4.3% (inactive); for `COc1ccc(/C(N)=N/OC(=O)Cc2ccccc2)cc1`: -3.3% (inactive).
For `CCCC/C(C)=N/NC(=O)NC1CCCCC1` the value was -0.9% (inactive); for `Oc1c(Br)cccc1/C=N/Nc1c(F)c(F)c(F)c(F)c1F`, -10.4% (inactive).
The same measure for `COC(=O)N/N=C/c1ccc(-c2ccc(Cl)c(Cl)c2)o1`: -1.3% (inactive); for `COc1cc(OC)c(C(=O)OC(C)C(=O)Nc2cc(C(F)(F)F)ccc2Cl)cc1OC` (configuration not stated): 4.1% (inactive).
On to `O=C(N/N=C/c1cccc([N+](=O)[O-])c1)C1CC(=O)N(c2ccc(Br)cc2)C1` (configuration not stated), for which the activation is -1.9% (inactive).
As for `N#Cc1c(-c2ccc(F)cc2)cc(C2CC2)nc1SCC(=O)c1cccs1`, the activation is 12.6% (inactive).
The same measure for `COCCn1c(=NC(=O)c2ccccc2[N+](=O)[O-])sc2cc(S(C)(=O)=O)ccc21`: 2% (inactive).
The same measure for `COc1cc(OC)c(C(=O)Nc2ccccc2-c2ccccc2)cc1OC`: 6.2% (inactive); for `CC1CCN(c2ccc(C(=O)NCc3ccc4c(c3)OCO4)cc2[N+](=O)[O-])CC1`: 0.5% (inactive).
The same measure for `CCOc1ccc(NC(=S)NC(=O)/C=C/c2ccc(OC)cc2)c([N+](=O)[O-])c1`: 34.7% (inactive); for `Cc1ccc(NC(=S)N2CCN(c3ncccn3)CC2)cc1C`: -7.7% (inactive).
For `Cc1ccc(C)c(NC(=S)NCC(c2cccnc2)N2CCOCC2)c1` (configuration not stated), the activation is 5% (inactive).
As to `CN(Cc1ccccc1)C(=O)COC(=O)c1ccccc1Nc1ccccc1`, the activation is -2.4% (inactive).
In the case of `COC(=O)c1ccc(C(=O)OC)c(NC(=S)N2CCN(c3cc(Cl)ccc3C)CC2)c1`, the activation was -1.1% (inactive).
For `Cc1ccc(S(=O)(=O)C2C(=O)NC3(C)CC2c2ccccc2O3)cc1` (configuration not stated) the value was 0.7% (inactive).
With `COc1cccc(NC(=O)C(Sc2nc3ccccc3c(=O)n2CC(C)C)c2ccccc2)c1` (configuration not stated), the activation is 1% (inactive).
For `Cc1ccc(-n2c(C)cc(C(=O)CSc3nnc4ccccn34)c2C)cc1` the value was -2.4% (inactive); for `COCCn1c(C)cc(C2=NNC(=Nc3ccc(F)cc3)SC2)c1C`, 120% (active).
For `CCOC(=O)c1c(NC(=S)Nc2ccccc2C)sc2c1CCC2` the value was 2.8% (inactive).
The same measure for `COc1ccc(CN2C(=O)CC(Cc3ccc(C)cc3)C2=O)cc1OC` (configuration not stated): -1.2% (inactive); for `CC(NC(=S)Nc1ccccc1)C1COc2ccccc2O1` (configuration not stated): -1.1% (inactive).
For the molecule `CC1(C)Cc2nc3sc4c(SCC(=O)NC(c5ccccc5)c5ccccc5)ncnc4c3cc2CO1`, the activation is 93.6% (active).
Regarding `N#C/C(=C/c1cccc([N+](=O)[O-])c1)c1nnc2n1CCCCC2`, the activation is 1.1% (inactive).
For `O=C(CCCCn1c(=O)[nH]c2ccccc2c1=O)NCc1ccc2c(c1)OCO2` the value was -2% (inactive).
The same measure for `C/C(=N\NS(=O)(=O)c1ccc(Cl)cc1)c1ccc(NC(=O)c2ccco2)cc1`: -2.4% (inactive); for `CCS(=O)(=O)Nc1cccc(-c2cc(-c3ccccc3)c3cc(C)ccc3n2)c1`: -5.6% (inactive).
As for `O=C(COC(=O)Cc1ccc(F)cc1)Nc1cc(S(=O)(=O)N2CCOCC2)ccc1N1CCCC1`, the activation was -2.5% (inactive).
The same measure for `Cc1ccc(NC(=O)CC2C(=O)N(Cc3ccccc3)C(=S)N2NC(=O)c2cccc(F)c2)c(C)c1` (configuration not stated): 2.6% (inactive).
Turning to `CC(C)(C)c1ccc(C(=O)NCc2nnc(SCC(=O)N3CCCc4ccccc43)n2-c2ccccc2)cc1`, the activation was -4.7% (inactive).
Take `COc1ccc(Cl)cc1NC(=O)[C@@H]1CCCN1C(=O)c1cccs1`: the activation is 2.8% (inactive).
On to `COc1ccc(C(=O)OCC(=O)NC(=O)CCSc2ccccc2)cc1`, for which the activation is 0.6% (inactive).
As for `CSCCC(NC(=O)c1cc([N+](=O)[O-])cc([N+](=O)[O-])c1)c1nc2ccccc2[nH]1` (configuration not stated), the activation was 22% (inactive).
As to `O=C(Nc1nnc(C2COc3ccccc3O2)o1)c1ccc(F)cc1` (configuration not stated), the activation is 3% (inactive).
Take `O=C(COC(=O)CSc1nnc(-c2ccc(Cl)cc2)o1)Nc1cc(Cl)cc(Cl)c1`: the activation is 25.1% (inactive).
`C/C(=N/NC(=O)C1COc2ccccc2O1)c1ccco1` (configuration not stated): the activation was 1.2% (inactive).
For the molecule `O=C1N(Cc2ccc3c(c2)OCO3)c2ccccc2C1(O)c1c[nH]c2ccccc12` (configuration not stated), the activation is 65.9% (active).
The same measure for `COc1ccc(OCC(O)CNC(=O)Nc2ccc(Cl)cc2)cc1` (configuration not stated): 7.7% (inactive).
For `CC(C)(C)OC(=O)N/N=C/c1ccc(C(=O)O)cc1` the value was 0.2% (inactive); for `O=C1N(c2ccc(Cl)cc2)C(c2ccc(Cl)cc2)N2CCCN12` (configuration not stated), 3.2% (inactive).
On to `N#CCOc1ccc(C2=NO[C@@H]3[C@@H]4C[C@@H]([C@H]5C(=O)N(c6ccc7c(c6)OCO7)C(=O)[C@@H]45)[C@H]23)cc1`, for which the activation is 0.6% (inactive).
For `CCCn1c(SCC(=O)Nc2ccc(C)c(S(=O)(=O)N3CCOCC3)c2)n[nH]c1=O` the value was -1.4% (inactive).
For the molecule `CN1CCN(c2ccc(S(=O)(=O)Nc3ccccc3)cc2[N+](=O)[O-])CC1`, the activation is -2.2% (inactive).
For the molecule `Cc1c(C(=O)NCCCc2ccccc2)cccc1[N+](=O)[O-]`, the activation is -3.8% (inactive).
The same measure for `O=C(NCC1CCCO1)/C(=C/c1ccc(Cl)cc1)NC(=O)c1ccccc1` (configuration not stated): 0.2% (inactive).
The same measure for `Cc1ccc(-c2nnc(-c3ccc(NC(=O)c4cccs4)cc3)o2)cc1`: 161% (active).
The same measure for `Cc1ccc(S(=O)(=O)N2CCN(CC(=O)N/N=C/c3cc([N+](=O)[O-])ccc3Cl)CC2)cc1`: -2.8% (inactive).
With `CCc1nnc(NC(=O)C2CC(=O)N(c3ccc4c(c3)OCCO4)C2)s1` (configuration not stated), the activation is 5% (inactive).
In the case of `CCc1c(C)sc(NC(=O)/C=C/c2ccc3c(c2)OCO3)c1C(=O)OC`, the activation is 9.1% (inactive).
Turning to `Cc1cc(Br)ccc1SCC(=O)OCC(=O)NCc1ccc2c(c1)OCO2`, the activation was 4.5% (inactive).
The same measure for `Cc1cc2oc(=O)cc(CN3CCN(S(=O)(=O)c4cccs4)CC3)c2cc1C(C)C`: -0.5% (inactive); for `Cc1ccc(S(=O)(=O)Nc2nc(C)cc(N/N=C/c3ccc(O)cc3)n2)cc1`: 13.5% (inactive).
Turning to `Cc1c(Cl)cccc1NC(=O)CC1SC(=NCC2CCCO2)NC1=O` (configuration not stated), the activation was 2.9% (inactive).
The same measure for `CC(C)[C@H](NC(=O)c1ccc(F)cc1)C(=O)OCC(=O)NC(=O)c1cccn1C`: 25.8% (inactive).
For `O=C(COC(=O)Cn1cnc2ccccc2c1=O)NCC12CC3CC(CC(C3)C1)C2`, the activation is 5.2% (inactive).
The same measure for `N#Cc1c(NC(=O)c2ccc(N3CCOCC3)c([N+](=O)[O-])c2)sc2c1CCCC2`: -0.4% (inactive).
As to `COc1ccc(-c2csc(NC(=O)COC(=O)Cc3ccc(Cl)cc3Cl)n2)cc1`, the activation is -1.1% (inactive).
For `Cc1ccc(NC(=O)C(=O)NCc2ccc(/C=N/NC(=O)c3c(C)nc4cc(C)ccn34)o2)cc1` the value was 100% (inactive).
`CCOc1ccc2c(=O)c(-c3ccc4c(c3)OCCCO4)c(C)oc2c1`: the activation was 3% (inactive).
With `COc1ccc([N+](=O)[O-])cc1NC(=O)C(C)OC(=O)C1c2ccccc2Oc2ccccc21` (configuration not stated), the activation was -2.2% (inactive).
As for `Clc1cccc(N=C2NN=C(c3ccc4c(c3)OCCO4)CS2)c1`, the activation was 4.8% (inactive).
For the molecule `Cc1cccc(CC(=O)N2CCN=C2SCc2ccc([N+](=O)[O-])cc2)c1`, the activation is 5.7% (inactive).
`COc1cc(/C=N/NC(=O)CCc2n[nH]c(=O)[nH]c2=O)ccc1O`: the activation was 15.1% (inactive).
Turning to `COc1ccc(NS(=O)(=O)c2ccc(NC(=O)c3ccc(N(C)S(C)(=O)=O)cc3)cc2)cc1`, the activation was -3.8% (inactive).
As to `Fc1ccccc1CNC(=S)Nc1ccc(Cl)cc1`, the activation was -7.2% (inactive).
